IMPase Li cell: membrane-permeable IMPase blocker, potentiated with lithium; CHO-M1 cells, IP1 TR-FRET (IP-One), carbachol + lithium; Potency, µM (top dose mostly 59.4 µM), for the others: at the top dose activity, negative = IMPase inhibition, hits mostly inhibitors; 210,000 compounds, 0.35% hits; AID 1457;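 also: IP1 builds up when IMPase is blocked and the TR-FRET signal falls; potency is read from the fitted curve at half-maximal effect; plate controls were basal vehicle for no effect and high inhibitor control for full effect; nearly all actives have a fitted effect of over 50% in size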
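IP1 accumulation measured by competitive TR-FRET in lysed CHO-M1 cells after 30 min compound exposure at 37C, with a small lithium addition to potentiate weak responses. Hill-equation AC50 from ratio and donor-channel data.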
PNC assembly inh: blocks assembly of the perinucleolar compartment; 140,000 compounds, 3.1% hits; activity change (PNC), negative = inhibition, % at 10 µM; AID 2417; PC3M PTB-GFP, PNC prevalence imaging, 16 h; active compounds read low;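 active = readout at or below -70, meaning at least 70% loss of cells showing the perinucleolar compartment, a nuclear body marking cancer cells; inconclusive = readout between -30 and a set limit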;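 also: plate controls were DMSO wells for no effect and camptothecin positive control wells for full effect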
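Read-out is percentage of cells bearing a perinucleolar compartment, from automated 20x imaging of fixed, Hoechst-stained PC3M PTB-GFP cells. Cells were seeded 4 h, then exposed 16 h to compound (23 nl of library stock) in duplicate plates.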
NPSR antagonist: blocks cAMP signaling of the human neuropeptide S receptor. 220,000 compounds, 1% hits. AID 1461. Q6W5P4. Potency, µM (highest dose often 38.3 µM), inactives show at the top dose activity change, negative = inhibition, actives largely listed as inhibitors. CHO-NPSR cells, cAMP TR-FRET, antagonist mode; also: potency is read from the fitted curve at half-maximal effect; % is scaled to controls: 0 for no effect and ±100 for the full control effect; nearly all actives have a fitted effect of over 50% in size
Target sequence (Q6W5P4 whole entry, looked up): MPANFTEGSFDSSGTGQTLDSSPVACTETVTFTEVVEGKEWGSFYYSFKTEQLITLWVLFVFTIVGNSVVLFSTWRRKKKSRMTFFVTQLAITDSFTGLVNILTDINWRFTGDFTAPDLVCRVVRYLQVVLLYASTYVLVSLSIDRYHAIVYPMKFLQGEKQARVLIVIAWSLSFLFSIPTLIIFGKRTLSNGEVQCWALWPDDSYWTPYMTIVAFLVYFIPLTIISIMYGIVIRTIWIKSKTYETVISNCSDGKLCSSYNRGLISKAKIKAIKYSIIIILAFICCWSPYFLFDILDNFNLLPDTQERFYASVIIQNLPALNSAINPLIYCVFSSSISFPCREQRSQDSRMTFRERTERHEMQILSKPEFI
HTT aggregate: inhibitors of mutant huntingtin aggregate formation in PC12 cells; PC12 HttQ103-GFP aggregates, Acumen cytometry, 40 h; AID 1688; 220,000 compounds, 1.1% hits; Potency, µM (titrated, usually from 46.1 µM), without a hit: at the highest dose activity change, negative = inhibition, actives largely listed as inhibitors; also: potency is read from the fitted curve at half-maximal effect; % is scaled to controls: 0 for no effect and ±100 for the full control effect; nearly all actives have a fitted effect of over 60% in size
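Aggregates are detected as GFP objects 1–25 µm with signal 6 STDEV over background in lysates of induced PC12 cells. These carry Huntingtin exon 1 with 103 glutamines fused to GFP under an ecdysone promoter; compounds titrated.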
HTT ATP protect: cytoprotection in Huntington HTT-Q103 PC12 cell model. PC12 HTT-Q103 induced, cytoprotection, ATP luminescence, 40 h. 230,000 compounds, 0.14% hits. Potency, µM (highest dose often 56.4 µM), without a hit: cytoprotection (ATP increase), most hits filed as activators; also: potency is read from the fitted curve at half-maximal effect; % of control where 0% means no effect; nearly all actives have a fitted effect of over 45% in size
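Readout: ATPlite luminescence (ATP level). Model: stable PC12, inducible Htt exon1 Q103-GFP. Inducer: tebufenozide, 100 nM final. Compounds: dose series. No G418 in medium.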
IMPase inh: membrane-permeable compound that blocks inositol monophosphatase. P97697. CHO-M1 cells, IP1 accumulation, HTRF TR-FRET ratio. inhibition (IP1 accumulation), % at 46.1 µM. 120,000 tested, under 10 active. AID 901; active = well fitted curve in the direction sought with a large enough effect in the signal ratio, not every such curve was filed as active; inconclusive = small, poorly fitted or top-dose-only effect, or a change in a side signal; inactive = no such curve, though single readings can be large or run the other way; the % refers to the signal ratio;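 also: cells stimulated with carbachol in lithium chloride buffer; plate controls were DMSO basal wells for no effect and reference inhibitor wells for full effect; higher means more IMPase inhibition seen as more IP1 and lower FRET ratio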
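Cellular IMPase inhibition is scored as a rise in cytosolic IP1, detected by competitive TR-FRET between d2-labelled IP1 and a europium anti-IP1 antibody. M1-expressing CHO cells were stimulated with carbachol for 30 min at 37C, with lithium (50 mM LiCl) present in the buffer.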
Numbers without * were called inactive; ? = inconclusive; . = not tested or not shown; [ ] = another dose, or the depositor's remark. This is a sample that favours compounds with a hit; in the whole collection about 3.4% have one here. Unless noted, calls follow the shape of the dose curve; as a rule, active = well fitted curve in the direction sought with a large enough effect; inconclusive = small, poorly fitted or top-dose-only effect, or another doubt; inactive = no such curve, though single readings can be large; an effect the other way counts as inactive or inconclusive.

SMILES | IMPase Li cell | PNC assembly inh | NPSR antagonist | HTT aggregate | HTT ATP protect | IMPase inh
OCc1cc2c(cn1)[nH]c1ccccc12 | -14.0% | . | . | . | -11.9% | .
O=[N+]([O-])c1ccc2c(c1Nc1ccccc1)=NC1(CCCCC1)N=2 | 9.1%[38.3 µM] | -108.8* | -11.3%[46.1 µM] | ? | -21.0% | 6.9
Cc1nn(C(C)C(=O)c2cccc(Cl)c2)c(C)c1[N+](=O)[O-] (stereo not drawn) | 14.5% | . | -17.7% | 29.4% | -30.3%[10 µM] | .
O=C1NCCN/C1=C\C(=O)c1cccc(Br)c1 | . | . | 26.1% | 1.7%[9.22 µM] | 8.8%[10 µM] | .
NC(=O)N/N=C/c1c(Sc2nnnn2-c2ccccc2)nc2ccccn2c1=O | . | . | 28.1% | 11.7%[9.22 µM] | 4.47µM* | .
CC1CN(S(=O)(=O)c2ccc(C(=O)Nc3nnc(-c4ccc5c(c4)CCCC5)o3)cc2)CC(C)O1 (stereo not drawn) | -3.1%[38.3 µM] | 15.5 | -1.2%[46.1 µM] | 3.55µM* | -106.9% | -0.9
COC(C(=O)Nc1cccc([N+](=O)[O-])c1)c1ccccc1 (stereo not drawn) | 2.1% | . | 1.0% | 14.1% | -9.4% | .
O=c1[nH]c2cc3ccccc3cc2nc1C(F)(F)F | 2.9% | . | 2.3% | -10.2% | -32.7% | .
COC(=O)c1ccccc1S(=O)(=O)N1CCc2nc(COc3ccccc3)c3c(c2C1)CO[C@@H](C)C3 | 11.2% | . | . | . | -12.4%[10 µM] | .
O=C1c2ccccc2C(=O)C12OC2c1ccc(Cl)cc1Cl (stereo not drawn) | -2.2% | -23.8 | ? | 25.1µM* | 26.8%[10 µM] | .
O=C(Nc1nccs1)c1c(O)c2c([nH]c1=O)CCCC2 | . | . | 21.4%[7.67 µM] | 22.6%[9.22 µM] | -36.9%[10 µM] | .
COc1cccc(-c2nc(NCCNC(C)=O)c3ccccc3n2)c1 | 6.4% | . | . | . | -19.9% | .
O=C(c1ccc(S(=O)(=O)Cc2ccccc2Cl)c([N+](=O)[O-])c1)N1CCN(c2ccccn2)CC1 | 5.3% | . | -8.1% | 15.8µM* | -201.6% | .
CCCN(C(=O)CCc1nc(-c2ccccc2F)no1)c1ccc(CC)cc1 | . | . | . | . | . | 16.1
O=C(CSc1nc2ncccc2[nH]1)c1cccc([N+](=O)[O-])c1 | 14.9% | -112.6* | 11.5% | 30.1% | -69.8%[10 µM] | -0.6
Cc1ccc2oc3c(c(=O)c2c1)C(c1ccccc1F)N(c1ccccn1)C3=O (stereo not drawn) | . | . | . | . | . | -14.9
CCC(C)C(NC)C(=O)O (stereo not drawn) | -8.4% | . | . | . | . | .
Cc1cc(C)n(-c2nnc(N3CCN(c4ccc(F)cc4)CC3)nn2)n1 | 22.9% | . | -17.7% | 11.2µM* | -130.1% | .
CN(C)CCNC(=O)/C(=C/c1ccc(-c2ccc(Cl)cc2)o1)NC(=O)c1ccccc1 | 29.3% | -5.0 | -12.1% | 3.16µM* | -1.6%[0.074 µM] | .
CCCn1c(C)nc2c(N3CCC(N(C)C)C3)nc(C)nc21 (stereo not drawn) | 2.6% | . | . | . | 20.2% | .
CCCCCCCCC(=O)NC(NC(=S)N1CCOCC1)C(Cl)(Cl)Cl (stereo not drawn) | 5.7% | -100.0* | -16.7%[46.1 µM] | ? | 14.7%[10 µM] | 7.3
O=c1c2c(nc3c(-c4ccc(Cl)cc4)c[nH]n13)CCCC2 | -8.3%[38.3 µM] | 21.1 | -16.8%[46.1 µM] | 7.08µM* | -58.0% | -11.4
C/C=C/OC(=O)NC(c1ccccc1)[C@]1(C(C)=O)CCCC1=O (stereo partly drawn) | . | . | . | . | -4.7%[10 µM] | .
COc1ccc(-c2nnc3sc(CN4C(=O)c5ccccc5C4=O)nn23)cc1 | ? | -21.8 | -7.0%[46.1 µM] | -10.6%[9.22 µM] | -21.8% | 4.7
O=C(C1=C(O)C(=O)N(CC2CCCO2)C1c1cccnc1)c1ccco1 (stereo not drawn) | 12.6µM* | -10.3 | ? | -3.1% | -12.0%[10 µM] | ?
COC(=O)C/C=C\[C@H](C)[C@@H](OC)c1ccccc1Br | . | . | . | . | -6.7%[10 µM] | .
O=C(c1sccc1-n1cccc1)N1CCCC1 | 3.8%[38.3 µM] | -83.4* | -4.8%[46.1 µM] | -3.4% | 26.7%[10 µM] | -6.3
